# Rows were chosen to be rich in hits. Some 1.1% of all compounds tested hit in one or more screens of this group.
# CXXC DNA block – MLL CXXC-DNA interaction inhibition | Q03164 | MLL-CXXC / FITC-HOXA9 DNA fluorescence polarization | Potency, µM (doses to about 115 µM), for the others: at the top dose activity change, negative = inhibition, usual class: inhibitors | 290,000 compounds, 0.037% hits; active means well fitted inhibition curve with a large enough effect in the polarisation, with a control signal flat, not every such curve was filed as active; inconclusive means small, poorly fitted or top-dose-only effect, or effect the other way, or a change in a side signal; inactive means no such curve, though single readings can be large or run the other way; the % refers to the polarisation; further: potency means the concentration at half of the fitted maximal effect
#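 Fluorescence polarization: 7 uM MLL-CXXC (stock) preincubated 5 min with compounds, then 50 nM fluorescein-HOX-A9 DNA (stock) added; 30 min ambient. Buffer 50 mM Tris-HCl pH 7.5, 50 mM NaCl, 1 mM DTT, 0.05% BSA.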
# KCNH2 WT inh – blocks the wildtype human KCNH2 potassium channel; Q12809; U2OS, BacMam KCNH2, thallium flux FluxOr; active compounds read low; activity change, % at 1.84 µM; 340,000 compounds, 0.37% hits;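 active means maximum activity change below -70%; inconclusive means maximum activity change between -70% and -50%; inactive means maximum activity change above -50%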; further: on the % scale 0 is the no-effect control and ±100 the full control effect
# Target sequence (Q12809 whole entry, looked up): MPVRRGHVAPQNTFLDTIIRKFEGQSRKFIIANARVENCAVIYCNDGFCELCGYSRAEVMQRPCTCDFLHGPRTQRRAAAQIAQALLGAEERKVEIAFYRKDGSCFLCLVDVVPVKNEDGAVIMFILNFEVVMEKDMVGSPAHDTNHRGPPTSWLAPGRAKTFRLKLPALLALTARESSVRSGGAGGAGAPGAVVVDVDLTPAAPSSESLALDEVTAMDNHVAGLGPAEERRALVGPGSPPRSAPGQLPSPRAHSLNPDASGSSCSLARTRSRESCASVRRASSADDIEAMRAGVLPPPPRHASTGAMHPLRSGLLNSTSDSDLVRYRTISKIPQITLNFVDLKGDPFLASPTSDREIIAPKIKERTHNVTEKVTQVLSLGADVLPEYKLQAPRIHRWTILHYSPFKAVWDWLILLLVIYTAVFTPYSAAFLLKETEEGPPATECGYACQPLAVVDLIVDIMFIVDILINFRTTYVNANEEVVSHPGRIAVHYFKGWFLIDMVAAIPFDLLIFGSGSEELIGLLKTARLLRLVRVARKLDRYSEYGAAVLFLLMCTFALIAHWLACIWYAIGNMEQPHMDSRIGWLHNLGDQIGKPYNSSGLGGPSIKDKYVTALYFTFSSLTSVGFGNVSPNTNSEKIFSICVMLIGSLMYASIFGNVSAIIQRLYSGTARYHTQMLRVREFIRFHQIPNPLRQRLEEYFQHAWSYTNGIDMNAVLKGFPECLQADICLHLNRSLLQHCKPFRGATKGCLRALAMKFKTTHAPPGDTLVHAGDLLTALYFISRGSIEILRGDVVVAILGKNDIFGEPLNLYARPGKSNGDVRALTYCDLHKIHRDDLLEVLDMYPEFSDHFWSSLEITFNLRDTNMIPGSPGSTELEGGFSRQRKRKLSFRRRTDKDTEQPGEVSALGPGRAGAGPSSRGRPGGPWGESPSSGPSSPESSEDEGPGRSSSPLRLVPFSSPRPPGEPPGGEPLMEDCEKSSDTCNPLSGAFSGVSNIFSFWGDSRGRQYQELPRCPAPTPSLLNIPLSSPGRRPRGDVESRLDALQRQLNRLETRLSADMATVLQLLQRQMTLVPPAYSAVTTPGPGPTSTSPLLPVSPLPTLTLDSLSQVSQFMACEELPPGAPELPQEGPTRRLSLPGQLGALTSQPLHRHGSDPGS
#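 U2OS cells were transduced with wild-type KCNH2 virus (2.03 x 10^8 / mL) for 4 h at room temperature, then cultured overnight at 37 C. Thallium flux was read with FluxOr dye. Rate constants were normalized to DMSO controls.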
# KCNH2 3.1 inh – blocks the human KCNH2 3.1 channel isoform; 340,000 compounds, 0.95% hits; activity change, % (tested at about 1.8 µM); U2OS KCNH2 3.1, thallium flux FluxOr; active compounds read low;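 active means maximum activity change below -70%; inconclusive means maximum activity change from -70% to -50%; inactive means maximum activity change above -50%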;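 further: thallium influx rate constant from kinetic fluorescence after stimulation buffer; on the % scale 0 is the no-effect control and ±100 the full control effect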
#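 Measured as rate of thallium-driven FluxOr signal in transduced U2OS cells carrying the 3.1 channel, read kinetically for 2 min upon stimulation; values are rate constants scaled to DMSO control wells.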
# Menin MLL FP FL – menin-MLL binding inhibition, fluorescein peptide. AID 1766. FP activity change, % at 61.4 µM. Fluorescence polarization, fluorescein-MLL peptide displacement from menin. 290,000 tested, under 10 active; active means well fitted curve in the direction sought with a large enough effect in the polarisation, not every such curve was filed as active; inconclusive means small, poorly fitted or top-dose-only effect, or effect the other way, or a change in a side signal; inactive means no such curve, though single readings can be large or run the other way; the % refers to the polarisation; further: % of control where 0% means no effect
# Menin MLL FP TR – menin-MLL binding inhibition, Texas Red mutant peptide; Menin + Texas Red MLL mutant peptide, fluorescence polarization; Potency, µM (top dose mostly 61.6 µM), without a hit: at the top dose FP activity change, negative = inhibition, usual class: inhibitors; 270,000 compounds, 0.23% hits; AID 1768; active means well fitted inhibition curve with a large enough effect in the polarisation, with a control signal flat, not every such curve was filed as active; inconclusive means small, poorly fitted or top-dose-only effect, or effect the other way, or a change in a side signal; inactive means no such curve, though single readings can be large or run the other way; the % refers to the polarisation; further: potency means the concentration at half of the fitted maximal effect; % of control where 0% means no effect
# * = called active by the depositor; u = inconclusive; x = not tested or not shown; [ ] = another dose, or the depositor's remark.
SMILES,CXXC DNA block,KCNH2 WT inh,KCNH2 3.1 inh,Menin MLL FP FL,Menin MLL FP TR
CCC(C(=O)NC1CCCCC1)n1c(SCc2ccccc2F)nc2ccncc21 (stereo not drawn),24%,5,-118*,1,2%
COC(=O)NC(c1cccc(F)c1)[C@]1(C(C)=O)CCCC1=O (stereo partly drawn),x,x,x,1[11.7 µM],3%[11.7 µM]
C=CCC(C)(O)c1ccc(OC)cc1 (stereo not drawn),x,x,x,-10,5%
CCN(CC)CCOCCOC(=O)C(CC)(CC)c1ccccc1 (tested in a mixture with another compound),-3%,x,x,-2,-11%
CCOC(=O)N1CCN(Cc2nc(N)nc(Nc3ccc(Cl)cc3)n2)CC1,12%,6,-100*,-1,1%
N#CC1=C(N)NC(SCC(=O)Nc2ccc(Br)cc2)=C(C#N)C12CCCCC2,2%,-146*,-33,3,u
Cc1nn(-c2ccc(Cl)cn2)c2c1C(=O)CC(C)(C)C2Br (stereo not drawn),x,-4,0,x,x
O=C(c1cccc(C(F)(F)F)c1)C1CCCN(Cc2cccc(OCCO)c2)C1 (stereo not drawn),12%,16,13,1,u
N=c1n(CC(=O)c2ccc(Br)cc2)c2ccccc2n1Cc1ccccc1,x,-2,-84*,x,x
NC(=O)c1ccc2nc(-c3ccc(Oc4ccc(Cl)cc4)cc3)[nH]c2c1,x,x,x,2,u
O=C(Cc1ccccc1)Nc1ccccc1N1CCN(c2ccccc2)CC1,5%,0,-70*,1,-21%
CC(=O)Nc1ccc(N2C(=O)c3ccc(S(=O)(=O)c4ccc(C(=O)O)cc4)cc3C2=O)cc1,2%,-168*,22,x,x
OCCC1CN(Cc2ccc(F)cc2)CCN1CCc1ccccc1 (stereo not drawn),9%,50,-79*,-4,-24%
COc1cc2c(cc1OC)C(c1cccs1)N(C(=O)c1cccc(S(=O)(=O)N(C)C)c1)CC2 (stereo not drawn),1%,3,-20,21,x
C[C@@H]1CCC2C(C)(C)C3CC21CC[C@@]3(C)O (stereo partly drawn),x,x,x,4,11%
CN(C)S(=O)(=O)c1cccc(C(=O)N(Cc2ccc(F)cc2)Cc2ccco2)c1,-6%,1,-4,3,-6%
O[C@@H]1CCN2Cc3ccccc3N=C12,x,x,x,0,-15%
Nc1cccc2c1C(=O)N(CC(=O)NC13CC4CC(CC(C4)C1)C3)C2=O,-14%,-105*,7,u,4%
CSc1oc(-c2ccccc2)nc1S(=O)(=O)c1ccc(F)cc1,-10%,3,-90*,3,-3%
Cc1cc(CN(C)C(=O)CC2C(=O)NCCN2Cc2c(F)cccc2Cl)n[nH]1 (stereo not drawn),37%,-79*,-15,-9,-27%
Cc1ccc(S(=O)(=O)NCc2ccc(C(=O)NCCCN3CCC(Cc4ccccc4)CC3)cc2)cc1,6%,6,-81*,1,u
COC(=O)C/C=C\[C@H](C)[C@@H](OC)c1ccccc1Br,x,x,x,-4[11.7 µM],5%[11.7 µM]
COc1ccc(-c2nn(-c3ccccc3)cc2/C=N/NS(=O)(=O)c2ccccc2)cc1,7%,7,22,1,u
CCN1CCN(CCNC(=O)c2ccc3c(c2)N(Cc2ccc(F)cc2)C(=O)/C(=C/c2ccccc2)S3)CC1,u,-20,-88*,-2,-9%
CSc1ccc(CN2CCC(C(=O)NCc3ccc(C)cc3)CC2)cc1,0%,x,-93*,3,-23%
SMILES,CXXC DNA block,KCNH2 WT inh,KCNH2 3.1 inh,Menin MLL FP FL,Menin MLL FP TR
CC1CN(CC(O)COc2ccc(C#N)cc2)CCN1CC(O)COc1ccc(C#N)cc1 (stereo not drawn),1%,-118*,-102*,1,-2%
O=C(CCCOc1ccccc1)Nc1ccc(Cl)cn1,0%,0,-105*,2,9%
c1ccc(CCNc2nc(-c3ccccn3)nc3ccccc23)cc1,80%,1,u,1,x
Cc1c(NC(=O)COC(=O)c2cccc(F)c2)c(=O)n(-c2ccccc2)n1C,x,-12,-5,x,x
O=C(NC(Cc1ccccc1)C(=O)N1CCCCC1)c1ccccc1 (stereo not drawn),x,5,11,x,x
CCN(CC)CCNC(=O)c1cc(Nc2ccc(OC)c(OC)c2)nc2ccccc12,-3%,12,0,-12,7%
CCS(=O)(=O)N1Cc2ccccc2CC1C(=O)N(C)Cc1ccc(OC)c(F)c1 (stereo not drawn),20%,-9,12,0,-3%
CC(C)C(=O)Nc1nnc(SCC(=O)NCC2CCCO2)s1 (stereo not drawn),4%,-6,-85*,4,0%
CC(C)CN1CCC(=O)N([C@H](COc2ccccc2)c2ccccc2)CC1,-2%,-43,-100*,0,-20%
C[C@@H]1CN([C@H](C)CO)C(=O)c2cccc(NC(=O)c3ccncc3)c2O[C@@H]1CN(C)Cc1ccc(C(=O)O)cc1,x,-6,-85*,x,x
COC(=O)c1cc(S(=O)(=O)N2CCN(c3ccccc3F)CC2)c[nH]1,-6%,8,-79*,-2,-2%
O=C(CN1CCC(C(O)(c2ccccc2)c2ccccc2)CC1)Nc1ccccc1,-4%,9,-80*,4,-20%
COc1ccccc1C(=O)Nc1ccnn1C1CCN(Cc2cn(C)c3ccccc23)CC1,8%,-26,-77*,-9,u
COc1cc(OC)c2c(c1C(CCN1CCCC(C)C1)c1ccc(N(C)C)cc1)OC(=O)CC2c1ccc(N(C)C)cc1 (stereo not drawn),x,x,x,3,-3%
COc1cccc(C(=O)C2CCCN(C/C=C/c3ccccc3OC)C2)c1 (stereo not drawn),3%,9,-10,2,-15%
COc1ccc(Nc2nc(N)nc(CSC(=S)N3CCOCC3)n2)cc1,-5%,2,6,-1,13%
COc1ccc(CCN(C)Cc2ccc(OC)c(OCc3ccccc3)c2)cc1OC,-7%,16,u,-1,-18%
COc1cc(C)c(CN2CCN(CC(=O)Nc3ccccc3C(=O)NC3CC3)CC2)cc1OC,x,-83*,-107*,x,x
COc1ccc2nc(NC(=O)C3CCN(S(=O)(=O)c4cccs4)CC3)sc2c1,15%,42,-14,0,x
O=C(CCc1nnc(CCCc2ccccc2)o1)NCCc1ccccc1,-10%,6,4,0,-27%
O=C(CN1C(=O)NC2(CCCC2)C1=O)NCCN1C(=O)S/C(=C\c2ccccc2F)C1=O,x,-8,0,x,x
COc1cc(C2SCCS2)cc(Br)c1Oc1ncccc1[N+](=O)[O-],0%,3,-2,1,x
Cc1cccc(NC(=O)CN(C2=NC3CS(=O)(=O)CC3S2)c2ccccc2F)c1 (stereo not drawn),x,1,5,-1,-1%
CN1CCC(OC(c2ccccc2)c2ccccc2)CC1,8%,29,-19,1,5%
CCn1nc(C)c(CN2CCC(C(=O)Nc3cccc(-c4cccc(Cl)c4)c3)CC2)c1C,19%,-94*,-95*,x,x
CN(C)S(=O)(=O)Nc1ccccc1F,-12%,-6,-80*,1,-2%
